From PubChem BioAssay
The list is not random: actives were taken first. Their share in the collection is about 1.8%.
ClpP mod – qHTS Assay for Activators of ClpP; ATP-dependent Clp protease proteolytic subunit (Bacillus subtilis (strain 168)), P80244; purified B. subtilis ClpP, FRET peptide cleavage, 20 min; Potency, µM (series often up to 57.5 µM); 340,000 compounds, 1.9% hits; AID 651965, 2013; active = well fitted falling curve with a large enough effect; inconclusive = small, poorly fitted or top-dose-only effect; inactive = no such curve, though single readings can be large or run the other way; also: the source files actives as falling curves though it sought activators and does not explain the sign; nearly all actives have a fitted effect of over 65% in size
Target sequence (P80244 whole entry, looked up): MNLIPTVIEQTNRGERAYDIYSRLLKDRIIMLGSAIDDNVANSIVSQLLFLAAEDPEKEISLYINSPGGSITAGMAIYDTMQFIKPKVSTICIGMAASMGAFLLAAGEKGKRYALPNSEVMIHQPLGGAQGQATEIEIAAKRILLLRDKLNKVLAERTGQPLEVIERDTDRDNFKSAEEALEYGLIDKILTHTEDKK
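FRET quenching reversal measured ClpP activation: 10 microg/mL B. subtilis ClpP at pH 8 with the FRET-FV decapeptide, read at 430 nm after 320 nm excitation. The 20-min minus 0-min signal was scaled between DMSO/no-enzyme wells and ADEP (5.8 microM final).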
GRP78 ERSR act – qHTS for Inducers of the Endoplasmic Reticulum Stress Response (ERSR) in Human Glioma: qHTS. U87-MG GRP78 promoter luciferase reporter, 16 h. 420,000 compounds, 0.02% hits. Potency, µM, hits mostly activators; also: series mostly up to about 76 µM; nearly all actives have a fitted effect of over 35% in size
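Stably transfected U87-MG glioma cells carrying a GRP78-based luciferase sensor; 16 h compound incubation. Luminescence end-point read 10 min after Bright-Glo addition at room temperature.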
Mito fusion act – qHTS Assay for Small Molecule Inhibitors of Mitochondrial Division or Activators of Mitochondrial Fusion | S. cerevisiae fusion-defective mutant growth rescue, CellTiterGlo 48 h | Potency, µM (highest dose often 46.1 µM), hits mostly activators | 320,000 compounds, 0.23% hits; also: nearly all actives have a fitted effect of over 45% in size
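Luminescent cell viability in 1536-well qHTS format served as the measure of rescued growth in ts fusion-mutant S. cerevisiae cultured on non-fermentable YPEG for 48 hours at 37C.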
A-T KAP1 phos – qHTS Assay for Identifying a Potential Treatment of Ataxia-Telangiectasia | F2112 A-T fibroblasts, KAP-1 phosphorylation AlphaLISA; neocarzinostatin DNA damage 30 min before lysis | Potency, µM (top dose mostly 57.5 µM), usual class: activators | 320,000 compounds, 0.19% hits; also: nearly all actives have a fitted effect of over 45% in size
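hTERT-immortalized A-T patient fibroblasts (F2112), 500 cells/well in OPTI-MEM, 1% FBS, got compounds for 60 min, then NCS for 30 min at 37C. Lysates were then assayed for phospho-KAP-1 by AlphaLISA (anti-pKAP1 donor, anti-KAP1 acceptor beads), 6 hr at 25C.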
TCR activator – Activators of T cell receptors: qHTS campaign | primary human leukocytes, anti-CD3, IL-2 HTRF, 48 h | Potency, µM (titrated, usually from 9.22 µM), actives largely listed as activators | 330,000 tested, under 10 active
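Primary human leukocytes incubated 48 hr with anti-CD3 beads plus compound, without co-stimulation. Secreted IL-2 measured by HTRF (europium cryptate/d2 anti-IL-2 pair, 320 nm excitation, 665 nm emission).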
MBNL1-CUG inh – qHTS Assay for Inhibitors of MBNL1-poly(CUG) RNA binding. TR-FRET MBNL1-His/biotin-(CUG)12 binding, 665/545 ratio. 280,000 compounds, 0.036% hits. Potency, µM (highest dose often 57.5 µM), actives largely listed as inhibitors. Muscleblind-like protein 1 (Homo sapiens), Q9NR56; active = well fitted inhibition curve with a large enough effect in the signal ratio, with a control signal flat, not every such curve was filed as active; inconclusive = small, poorly fitted or top-dose-only effect, or effect the other way, or a change in a side signal; inactive = no such curve, though single readings can be large or run the other way; the % refers to the signal ratio
Target sequence (Q9NR56 whole entry, looked up): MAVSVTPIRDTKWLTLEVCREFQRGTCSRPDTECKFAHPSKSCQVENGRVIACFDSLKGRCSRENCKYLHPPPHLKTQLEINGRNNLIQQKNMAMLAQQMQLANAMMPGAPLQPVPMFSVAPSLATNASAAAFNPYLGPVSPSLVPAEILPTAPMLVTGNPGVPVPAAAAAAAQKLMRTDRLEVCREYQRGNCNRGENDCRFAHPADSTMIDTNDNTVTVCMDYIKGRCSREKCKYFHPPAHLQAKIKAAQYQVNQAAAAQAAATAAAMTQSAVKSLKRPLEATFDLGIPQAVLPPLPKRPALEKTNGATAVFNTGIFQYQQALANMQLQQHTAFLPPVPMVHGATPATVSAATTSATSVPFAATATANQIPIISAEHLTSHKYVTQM
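His-tagged MBNL1 binding to biotinylated (CUG)12 RNA was measured by TR-FRET using terbium anti-His antibody (0.055 ng/ul final) and streptavidin-XL665 (5 nM final). Compounds were titrated 92 nM to 58 uM; 60 min at room temperature.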
Numbers stand for hits; n = inactive; u = inconclusive; x = no result shown. Unless noted, calls follow the shape of the dose curve; as a rule, active = well fitted curve in the direction sought with a large enough effect; inconclusive = small, poorly fitted or top-dose-only effect, or another doubt; inactive = no such curve, though single readings can be large; an effect the other way counts as inactive or inconclusive.

SMILES	ClpP mod	GRP78 ERSR act	Mito fusion act	A-T KAP1 phos	TCR activator	MBNL1-CUG inh
CCN(CC)CCN1CCn2c3c(c4cc(C)ccc42)CCCC31 (stereo unspecified)	n	n	n	n	n	n
O=C(Nc1ccc(Cl)cc1)c1csc(-c2ccncc2)n1	x	n	n	n	n	n
Cc1cc(C)n(-c2nc(NCCCO)c3c4c(sc3n2)CCCC4)n1	18µM	n	n	n	n	n
COc1ccc(-c2nc3cc(NC(=O)Cc4ccc(OC)c(OC)c4)ccc3o2)cc1	14µM	n	n	n	n	n
Cc1cnc(C)c(-c2cc(F)cc3c2OC(CNC(=O)c2cc(Cl)ccc2F)C3)n1 (stereo unspecified)	x	n	x	x	x	x
CCN(CC)c1ccc(-c2nn3c(-c4ccccc4OC)nnc3s2)cc1	7.9µM	n	n	n	n	n
COc1ccc2c(CN(C)c3ccccc3)cc(=O)oc2c1	22µM	n	n	n	n	u
COc1cc(S(=O)(=O)N2CCN(Cc3ccc4c(c3)OCO4)CC2)c(C)cc1C	n	n	14.1µM	n	n	n
Cc1ccc(-c2nc3cccnc3o2)cc1NC(=O)COc1ccc(C(C)(C)C)cc1	28.2µM	n	u	x	n	n
COc1cccc(-c2cc(C(=O)Nc3ccncc3)c3ccccc3n2)c1	12.6µM	n	n	n	n	n
CCN(CC)c1ccc(/C=C/c2ccc3ccccc3n2)cc1	n	n	x	x	x	x
CCCn1cc(S(=O)(=O)c2ccc(OC)cc2)c(=O)c2cc(F)c(N3CCCC(C)C3)cc21 (stereo unspecified)	20µM	n	x	x	x	x
CC(C)c1cccc(NC(=O)COC(=O)c2ccccc2OCc2cccc(Br)c2)c1	n	n	x	x	x	x
O=C(CC1(c2cccc(F)c2)CC(=O)N(Cc2cccnc2)C1=O)N1CCCCCCC1 (stereo unspecified)	x	n	x	x	x	x
CSc1nc(NCc2ccccc2)c2c3c(sc2n1)CN(C)CC3	14.1µM	n	n	n	n	n
Cc1cc(Br)ccc1NC(=O)COC(=O)c1ccccc1OCC(=O)N(C)C	n	n	x	x	x	x
CCCn1cc(S(=O)(=O)c2ccccc2)c(=O)c2cc(F)c(N3CCCCCC3)cc21	28µM	n	x	x	x	x
O=C(Cc1cccs1)Nc1nnc(-c2ccncc2)s1	28µM	n	n	n	n	n
CN(C)c1nc2cc3c(cc2cc1CN(CC1CCCO1)C(=O)/C=C/c1cccs1)OCO3 (stereo unspecified)	x	n	x	x	x	x
COc1ccc(-c2ccc(C#N)c(OC)n2)cc1	x	n	n	n	n	x
CCCCOn1c(C)c(C(=O)OCC)c2c3no[n+]([O-])c3ccc21	n	n	n	n	n	n
CCCCCC(=O)Nc1cccc(S(=O)(=O)NC2=NCCC2)c1	35µM	n	n	n	n	x
Cc1ccc(NC(=O)CN2CCc3ccccc3C2)cc1S(=O)(=O)N(C)C	x	n	n	n	n	n
O=c1c2c(nc3cc(-c4ccc(F)cc4)[nH]n13)CCC2	6.31µM	n	n	n	n	u
CC(=O)NCC(=O)OCC(=O)c1ccc2ccccc2c1	28µM	n	n	n	n	u
SMILES	ClpP mod	GRP78 ERSR act	Mito fusion act	A-T KAP1 phos	TCR activator	MBNL1-CUG inh
O=CC(=O)c1ccc(F)cc1	n	n	x	x	x	x
Cc1ccc(N=Nc2c(N)[nH]n3c(=O)cc(-c4ccccc4)nc23)cc1	28.2µM	n	n	n	n	n
Cc1nn(-c2ccccn2)c2c1C(c1ccsc1)C1=C(CCCC1=O)N2 (stereo unspecified)	25µM	n	n	n	n	n
CCCC[C@@H](CC)COC(=O)C[C@H](C(=O)OC[C@H](CC)CCCC)S(=O)(=O)O	x	n	x	x	x	x
COC(=O)c1ccc(-c2ccc(CNCC(O)c3ccccc3)o2)cc1 (stereo unspecified)	16µM	n	n	n	n	n
COc1ccccc1C1CN(CCNC(=O)c2cscn2)Cc2ccccc2O1 (stereo unspecified)	x	n	x	x	x	x
Cc1cc(C)n(-c2nc(NCC(C)O)c3c4c(sc3n2)COC(C)(C)C4)n1 (stereo unspecified)	28µM	n	n	n	n	n
CN(C)CCCNc1oc(-c2ccc(Cl)cc2)nc1C#N	n	n	n	n	n	n
N#Cc1nc(-c2ccc(Cl)cc2)oc1NCc1cccc2c1OCO2	11.2µM	n	n	x	n	n
COc1ccc2cc(C(=O)NCc3ccco3)c(=Nc3ccc(C(=O)O)cc3)oc2c1	20µM	n	n	n	n	n
O=S(Cc1ccc(Br)cc1)Cc1nnc(SCc2c(F)cccc2Cl)n1-c1ccccc1 (stereo unspecified)	32µM	n	u	n	n	n
CC(C)Sc1nc(N)c2c3c(sc2n1)CN(C)CC3	28.2µM	u	n	n	n	n
Cc1ccc2nc(-c3ccc(NC(=O)COC(=O)c4ccco4)cc3)sc2c1	7.08µM	n	n	n	n	n
O=C1C2C3C=CC(C3=C3CCCCC3)C2C(=O)N1c1ccccc1 (stereo unspecified)	n	n	n	n	n	n
CCn1c(SC(C)C(=O)Nc2ccc(C)cc2)nnc1-c1ccccc1 (stereo unspecified)	n	n	x	x	x	x
O=S(=O)(NCc1nnc2n1CCN(Cc1ccccc1Cl)CC2)c1ccccc1	x	n	x	x	x	x
CCN(C(=O)CCS(=O)(=O)c1cc2[nH]c(=O)c(=O)[nH]c2cc1C)c1ccccc1	31.6µM	n	x	x	x	x
COc1nc(C)ccc1-c1noc(-c2ccco2)n1	n	n	n	n	x	n
COC(=O)c1c(NC(=O)CSc2nnc3ccccn23)sc2c1CCC2	28µM	n	n	n	n	x
Cc1ccccc1NC(=O)c1sc2nc(N3CCOCC3)c3c(c2c1N)CCCC3	n	n	n	n	n	n
COc1cc(CNc2nc(C)c(-c3ccn(CC4CCCN(C)C4)n3)s2)ccc1F (stereo unspecified)	x	n	x	x	x	x
Cc1ccc2nc(-c3ccc(NC(=O)CN4C(=O)NC(C)(c5ccc(OC(F)F)cc5)C4=O)cc3)sc2c1 (stereo unspecified)	14.1µM	n	n	n	n	n
NC(=O)c1c(NC(NC(=O)c2ccco2)C(=O)c2ccc(Cl)cc2)sc2c1CCCC2 (stereo unspecified)	n	n	n	x	n	n
CCOC(=O)c1c(NC(=O)c2ccco2)n(C2CCCCC2)c2nc3ccccc3nc12	28µM	n	n	n	n	n
CCCCn1c(N)c(N(CCC(C)C)C(=O)c2[nH]c(C)c(C(=O)OCC)c2C)c(=O)[nH]c1=O	17.8µM	n	n	n	x	x
N#CC[n+]1cccc(Br)c1	n	n	x	x	x	x
C=CCSc1nc2ccccc2n1C(=O)/C=C/c1ccc(OC)c(OC)c1	n	u	n	32µM	n	n
CCOc1ccc(CNC(=O)c2cnc3sc(N(CC)CC)nn3c2=O)cc1OC	31.6µM	n	x	x	x	x
Cc1ccc(-c2nc3cc(C)ccc3o2)cc1	31.6µM	n	n	n	n	n
